Screen size: about 2,400 compounds; about 1,400 (58%) were called active.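 Rule for the calls: active = inhibition of 30% or more at any tested dose; inconclusive = primary hits over the limit that were never retested; inactive = the rest.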 The set was probably picked from earlier hits. Some of the results follow.
assay: ADP Hunter readout inhibition without MgcRacGAP – biochemical, coupled enzyme counter-screen, artefact control for MgcRacGAP inhibitor project, dose response (AID 624351); settings: fluorescence, no MgcRacGAP; series mostly up to 80 µM;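 note: signal is the ADP detection kit reading of free GDP without any GAP enzyme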;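 for inhibition: 0% = median positive control wells and 100% = median negative control wells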

| SMILES | IC50 | inhibition |
| --- | --- | --- |
| Cc1ccc(NC(=O)CCC(=O)N/N=C/c2ccc(O)cc2)cc1 | 51.5 µM (active) | – |
| COc1cc(N)c2ncccc2c1OC | 63.8 µM (active) | – |
| CCN(CC)c1ccc(NC(=O)CN2C(=O)NC3(CCc4ccccc43)C2=O)cc1 (centres undefined) | 83.2 µM (active) | – |
| CCOc1cc(CNc2ccc3[nH]c(=O)[nH]c3c2)ccc1OCC(=O)NC(C)(C)C | 67.7 µM (active) | – |
| CCOc1ccc(C2NC(=O)C(C#N)=C(S)N2c2cccc(C)c2)cc1OC (centres undefined) | inactive | – |
| Cc1ccccc1C(=O)Nc1ccc(N2CCCC2)cc1 | 70.8 µM (active) | – |
| Cc1c(O)ccc(NC(=O)/C=C/c2ccccc2)c1C | 37.7 µM (active) | – |
| Oc1ccc(/C=N/Nc2ccc(C(F)(F)F)cn2)c(O)c1 | 34.8 µM (active) | – |
| COc1ccc(/C=N/Nc2cc(C)nc3c(C)cccc23)cc1 | inactive | – |
| OCCCCNc1cccc2ccccc12 | 34.5 µM (active) | – |
| O=c1[nH]c2ccccc2nc1/C=C/c1ccc(O)cc1 | 36.9 µM (active) | – |
| CC1(C)CC(=O)C=C(Nc2ccc(O)cc2)C1 | 25.9 µM (active) | – |
| COc1cc(/C=N/Nc2nc(C)cc(C)n2)ccc1O | 60.7 µM (active) | – |
| CN1C(=O)NC(c2ccc(O)cc2)C2=C1CN(c1ccc(O)cc1)C2=O (centres undefined) | 44.7 µM (active) | – |
| CCC(c1nnnn1Cc1ccccc1)N1CCN(c2ccc(OC)cc2)CC1 (centres undefined) | inactive | – |
| Cn1c(N=Nc2ccc(N3CCOCC3)cc2)[n+](C)c2ccccc21 | 58.3 µM (active) | – |
| Cc1ccc(Nc2n[nH]c(=S)s2)cc1F | 50.3 µM (active) | – |
| CN(C)CCCNCC(=O)c1c(-c2ccccc2)n(C)c2ccccc12 | – | -1.7% [at 10 µM] (inactive) |
| O=C1/C(=C\c2ccc(Cl)c(Cl)c2)CN(C(=O)CCN2CCOCC2)C/C1=C/c1ccc(Cl)c(Cl)c1 | inactive | – |
| CCc1ccc(NC(=O)CNCc2ccc(OC)c(OC)c2)cc1 | inactive | – |
| Clc1ccc(CNc2ccc(N3CCN(Cc4ccccc4)CC3)cc2)cc1 | 30.3 µM (active) | – |
| Clc1nssc1=Nc1ccc(Br)cc1 | inactive | – |
| O=C(C1=C(O)C(=O)N(c2nc3ccc(Cl)cc3s2)C1c1ccco1)c1ccco1 (centres undefined) | inactive | – |
| COc1ccc(NC(=S)NCC2CCN(c3ccc(OC)cc3)C2)cc1 (centres undefined) | 52.5 µM (active) | – |
| O=c1c2ccccc2sn1-c1cccc(Cl)c1 | inactive | – |

| SMILES | IC50 | inhibition |
| --- | --- | --- |
| C[n+]1c(-c2ccccc2)cc2c(=Cc3ccc([N+](=O)[O-])cc3)c3ccccc3n21 | inactive | – |
| COc1cc(CNc2ccc3[nH]c(=O)[nH]c3c2)ccc1OCc1ccccc1F | inactive | – |
| O=C(Nc1ccc(O)cc1)c1cc2ccccc2c(=O)s1 | 30.1 µM (active) | – |
| Oc1ccc(/C=N/N=C/c2ccc(O)cc2)cc1 | 84 µM (active) | – |
| Nc1[nH]c2cc([N+](=O)[O-])ccc2c1-c1ccccn1 | 75.4 µM (active) | – |
| C/C(CC(=O)Nc1ccc(N(C)C)cc1)=N\NC(=O)c1ccc([N+](=O)[O-])cc1Cl | 61.6 µM (active) | – |
| O=C(CCC(=O)Nc1ccc(F)cc1)N/N=C/c1ccc(O)cc1 | 71.3 µM (active) | – |
| CN=c1scc(C)n1/N=C/c1ccc(O)cc1O | 10.1 µM (active) | – |
| CC(=O)N1CCN(c2ccc(NCc3cccs3)cc2)CC1 | 14.7 µM (active) | – |
| Nc1ccc(N=Nc2ccc(O)cc2)c(N)n1 | 10.2 µM (active) | – |
| CN(Cc1ccccc1)C(=O)C1CCCN(Cc2ccc(Cl)cc2)C1 (centres undefined) | inactive | – |
| O=C(N/N=C/c1ccc(O)c(O)c1)C1c2ccccc2Oc2ccccc21 | 51 µM (active) | – |
| Cc1cc(C)c(S(=O)(=O)Nc2ccc(O)cc2)c(C)c1 | 68.4 µM (active) | – |
| Cc1cc(OCc2nc3ccccc3s2)ccc1N | 63.7 µM (active) | – |
| O=C(O)c1ccc(-c2ccc(/C=c3/sc4nc5ccccc5n4c3=O)o2)cc1Cl | inactive | – |
| Cc1nc2c(=O)[nH]c(=S)[nH]c2[nH]c1=O | inactive | – |
| CCN1CCN(CC(=O)Nc2nc3ccc(OC)cc3s2)CC1 | inactive | – |
| O=C(CNC(=O)C1COc2ccccc2O1)N/N=C/c1ccc(O)cc1O (centres undefined) | 66.8 µM (active) | – |
| CCOc1ccc(N(CCCCO)C(=S)NC(=O)c2ccc(C)c(Br)c2)cc1 | inactive | – |
| COc1cc(/C=N/N=C2/C(=O)Nc3ccccc32)cc(OC)c1O | 59.2 µM (active) | – |
| CS/C(=N\S(=O)(=O)c1cccs1)NC(=O)CSc1nc2ccccc2s1 | inactive | – |
| COc1ccc(CN2CCN(Cc3ccco3)CC2)cc1OC | inactive | – |
| COc1cccc(CN2CCN(C(=O)c3ccco3)CC2)c1OC | inactive | – |
| CCN(CC)c1ccc(/C=N/N2CCN(Cc3ccccc3)CC2)cc1 | 75.1 µM (active) | – |
| Cn1c(=O)[nH]c(=O)c2c1[nH]c(=S)n2Cc1ccc(Cl)cc1 | 22.2 µM (active) | – |

| SMILES | IC50 | inhibition |
| --- | --- | --- |
| COc1cc(/C=C(/NC(=O)c2ccccc2)C(=O)Nc2ccc(O)cc2)c([N+](=O)[O-])cc1OC | 58 µM (active) | – |
| CCN(CC)c1ccc(/C=N\NC(N)=O)cc1 | 53.8 µM (active) | – |
| O=c1cc(-c2ccc(O)c(O)c2)oc2cc(O)c(C3OC(CO)C(O)C(O)C3O)c(O)c12 (centres undefined) | 45.9 µM (active) | – |
| NC(N)=N/N=C/c1ccc(Cl)cc1Cl | inactive | – |
| CCN(c1ccccc1)S(=O)(=O)c1ccc(Cl)c(NC(=O)CN(C)C2CCN(C)CC2)c1 | inactive | – |
| CC(=O)c1c(C)c(C)c2n1CCn1c(C)ccc1-2 | 44.7 µM (active) | – |
| COC(=O)c1ccc2c(c1)C(C)(C)C(/C=C/c1ccccc1O)=[N+]2C | inactive | – |
| CC(C)CN(Cc1c(O)ccc2ccccc12)CC(C)C | 53.2 µM (active) | – |
| C/C(=N\NC(=O)CSCc1ccccc1Cl)c1cc(O)ccc1O | 25.6 µM (active) | – |
| OCCN(C=NC1=NN(c2cccc(C(F)(F)F)c2)CC1)CCO | 42.2 µM (active) | – |
| CCc1c(C)nc(N2CCN(c3ccc(OC)cc3)CC2)[nH]c1=O | inactive | – |
| Cc1ccc(O)c(N=Cc2cc(Cc3ccccc3)cc([N+](=O)[O-])c2O)c1 | – | -9.96% [at 20 µM] (inactive) |
| CCCCN(CCCC)CCNC(=O)CSCc1ccc(C)cc1 | inactive | – |
| COc1cc(CN2CCN(C(=O)CC(C)C)CC2)cc(OC)c1O | inactive | – |
| COc1cc2c(CCNC(C)=O)c[nH]c2cc1O | 50.7 µM (active) | – |
| CCN1CCN(CC(=O)N/N=C/c2cc(Br)cs2)CC1 | inactive | – |
| COc1ccccc1Nc1n[nH]c(=S)s1 | 46.8 µM (active) | – |
| COc1ccc(O)c(C(c2c(C)[nH][nH]c2=O)c2c(C)[nH][nH]c2=O)c1 | inactive | – |
| Cc1cc(C)c2c(c1)NC(C(=O)O)C1CC=CC21 (centres undefined) | inactive | – |
| Cc1cc(O)ccc1NC(=O)c1ccccc1 | 71 µM (active) | – |
| COc1cc(-c2ncc3ccccn23)cc(OC)c1OC | inactive | – |
| Cc1ccc(Nc2n[nH]c(=S)s2)cc1 | 50.6 µM (active) | – |
| O=C1/C(=C\c2ccc(O)c(O)c2)N=C2CCCCCN12 | 18.3 µM (active) | – |
| CC(=O)Nc1cccc(NC(=O)c2cccc(-c3ccc(O)cc3)c2)c1 | 59.1 µM (active) | – |
| O=C(NN=Cc1ccc(O)cc1)c1ccccc1NS(=O)(=O)c1cccs1 | 75.6 µM (active) | – |

| SMILES | IC50 | inhibition |
| --- | --- | --- |
| COC(=O)c1[nH]c2ccc(Cl)cc2c1NC(=O)Oc1ccccc1 | 18.5 µM (active) | – |
| COc1cc(/C=N/NC(=O)c2ccc3c(c2)OCO3)ccc1O | 31.9 µM (active) | – |
| Nc1ccc2[nH]c(=S)[nH]c2c1 | 21 µM (active) | – |
| CCCCCCCCCCCCCCCC[N+](C)(C)Cc1ccc(F)cc1 | inactive | – |
| CN(c1ccccc1)c1ccc(/C=C/[N+](=O)[O-])cc1 | inactive | – |
| CN(CCOc1ccc(Cl)c(Cl)c1)Cc1ccccc1 | inactive | – |
| COc1cccc(CNc2ccc(N3CCC(C)CC3)cc2)c1OC | 6.68 µM (active) | – |
| Oc1ccc(-c2nccs2)cc1 | 31.4 µM (active) | – |
| Nc1ccc(C(=O)N/N=C/c2ccc(N3CCOCC3)s2)cc1 | 19.5 µM (active) | – |
| Cc1ccc(NC(=O)CN(C)C2CCCCC2)cc1Cl | inactive | – |
| Clc1cccc(N/N=C/c2ccc(N3CCOCC3)s2)c1 | 59.7 µM (active) | – |
| CN(C)/N=C/c1ccc(OC(=O)c2cccc([N+](=O)[O-])c2)cc1 | inactive | – |
| S=c1[nH]nc(-c2cccnc2)n1/N=C/c1cccs1 | 42.7 µM (active) | – |
| C/C(=N\NC(=O)CSc1nc2ccccc2o1)c1ccc(O)cc1 | 68.9 µM (active) | – |
| O=[N+]([O-])c1ccc(C2CC(c3ccccc3)=Nc3ccccc3S2)cc1 (centres undefined) | inactive | – |
| Nc1nc(=S)ss1 | inactive | – |
| COc1cc2c(cc1NC(=S)Nc1ccccc1C)oc1ccccc12 | 41.1 µM (active) | – |
| O=C1c2c([N+](=O)[O-])cc([N+](=O)[O-])cc2S(=O)N1Cc1ccccc1 (centres undefined) | inactive | – |
| O=C(CN1CCN(C2CCCCC2)CC1)Nc1ccccc1-c1ccccc1 | inactive | – |
| COc1ccc2[nH]c3c(=O)n(CCCCC(=O)N4CCC(C(N)=O)CC4)c(=S)[nH]c3c2c1 | 53.3 µM (active) | – |
| O=C1C=CC2(C=C1)O[C@H](Cc1ccccc1)[C@@H](Cc1ccccc1)O2 | inactive | – |
| COc1ccc2nc3cc(Cl)ccc3c(Nc3ccc(O)c(CN4CCN(C)CC4)c3)c2c1 | 82 µM (active) | – |
| CCN(CC)CCCNCC(=O)Nc1cc(C)on1 | inactive | – |
| Nc1ccc(N2CCN(c3ccc(Cl)c(Cl)c3)CC2)cc1 | 20.5 µM (active) | – |

Source: PubChem BioAssay AID624351 (Southern Research Specialized Biocontainment Screening …, 2012)
